PubChem BioAssay AID504690 (Sanford-Burnham Center for Chemical Genomics, 2011)
The whole screen tested about 350,000 compounds, of which about 2,700 (0.77%) were called active.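 The calls were made as follows: active = inhibition reaching at least a set limit at 20 µM in the primary screen (cut at about 59% in these data); inactive = the rest.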 What follows is part of a selection rich in actives, with near analogues and random picks from the rest.

test system: glucose-6-phosphate dehydrogenase-6-phosphogluconolactonase (Plasmodium falciparum 3D7); experiment: PfG6PD enzyme inhibitors, primary screen, biochemical, fluorescence intensity, uHTS (AID 504690); conditions: PfGluPho enzyme, NADPH resazurin-diaphorase fluorescence; at 20 µM; hits give high values;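 also: 0% = DMSO wells with substrate and 100% = DMSO wells lacking glucose-6-phosphate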

inhibition, inactive:
COCc1cc(C)nc2sc3c(=O)n(-c4cccc5ccccc45)nnc3c12 -2.51%
Brc1ccc(C2=CC(c3ccco3)n3ncnc3N2)cc1 (stereo not given) 23.3%
N/C(=N\OS(=O)(=O)c1cccc([N+](=O)[O-])c1)c1ccncc1 -9.59%
COc1cc(CNC2CCCC2)c(Br)cc1OCc1ccccc1 -14.8%
CN(CCc1cnn(C)c1)Cc1cn(C)nc1-c1ccccc1F -8.15%
OC(CNC1CCCC1)COc1ccc(F)cc1 (stereo not given) 11.3%
CCOC(OCC)c1ccc(/C=C\c2nccc(N)n2)cc1 5.93%
O=C(Nc1cccc(S(=O)(=O)N2CCCCC2)c1)c1cncc(Br)c1 9.89%
COc1ccc2[nH]c(=O)c(C3c4cc(OC)c(OC)cc4CCN3C(=O)c3ccco3)cc2c1 (stereo not given) 8.2%
O=C(CSc1nc(Nc2ccccc2)nc(N2CCOCC2)n1)Nc1cc(Cl)ccc1O 21.3%
C/C(=N/NC(=O)c1cc(Cl)ccc1O)C12CC3CC(CC(C3)C1)C2 50.1%
O=C(COc1ccc([N+](=O)[O-])cc1Cl)Nc1ccc2[nH]c(=O)[nH]c2c1 13.1%
OC(CN=c1sc2ccccc2n1CC(O)COc1ccccc1)COc1ccccc1 (stereo not given) 22.7%
CCc1ccc2oc(-c3ccc(N)cc3)nc2c1 16.4%
CC(=O)Nc1ccc(-c2cn3cccnc3n2)cc1 2.85%
O=C(CCc1ccc(O)cc1)NN=Cc1cc(Br)ccc1O -4.92%
C/C=C/C=C/C(=O)OCC(=O)Nc1ccc(Cl)cc1 8.86%
COc1ccc(Cl)cc1C(=O)Nc1ccc(N(C)C(C)=O)cc1 7.67%
Cc1ccc(Cl)cc1NC(=O)CN1CCN(S(=O)(=O)N2CCOCC2)CC1 -17%
O/N=C(\c1ccc2c(c1)OCCO2)C1CCCCC1 -2.41%
C[C@H]1CN([C@@H](C)CO)C(=O)c2cc(Br)cnc2O[C@H]1CN(C)S(=O)(=O)c1cccs1 9.15%
CCOc1ccccc1Nc1ccc(C(=O)O)cc1[N+](=O)[O-] -28.7%
COc1cccc(C(CC(=O)NCCN2CCOCC2)NS(=O)(=O)c2ccc(C)cc2)c1OC (stereo not given) 11%
COc1ccccc1CNC(=O)COn1nnc2ccc(S(=O)(=O)N3CCOCC3)cc21 -5.31%
CCCCC1=CC2=CC(=O)C(C)(OC(=O)CC)C(=O)C2=CN1CCCOC(C)C (stereo not given) 34.2%
CCOC(=O)c1cc2c(=O)n3ccccc3nc2n(CC(C)C)c1=NC(=O)c1c(-c2c(F)cccc2Cl)noc1C 10.9%
COc1ccccc1CCCNC(=O)C1CCC(=O)N(CCN2CCOCC2)C1 (stereo not given) -4.18%
CC(=O)Nc1ccc(C=Cc2ccc([N+](=O)[O-])cc2)cc1 14.2%
C#CCOCCOCCOCCNc1nc(N2CCN(C(=O)CCCCCCCCCCNC(=O)[C@H]([C@@H](C)CC)n3cc(CCCCN=C(N)N)nn3)CC2)nc(N2CCN(C(=O)CCCCCCCCCCNC(=O)[C@H](CO)n3cc(CCCSC)nn3)CC2)n1 44.4%
CCOC(=O)CSc1nnc(NC(=O)c2cccc(S(=O)(=O)N3CCCCC3)c2)s1 -28.5%
FC(F)(F)c1ccc2c3n(nc2c1)CCN=C3c1ccc(Cl)cc1 21.6%
Cc1ccc(S(=O)(=O)N2C[C@@H](C)[C@]3(C2)[C@H](O)[C@H](OC(=O)NCc2ccccc2)C[C@H]2C(=O)N(c4ccccc4)C(=O)[C@H]23)cc1 24.5%
O=C(COC(=O)c1cccc(Cl)c1)NC1CCCCCCC1 17.2%
Cc1cccn2c(CNCC(C)Oc3cccnc3)c(C(=O)N3CCOCC3)nc12 (stereo not given) 9.53%
O=C(C1CCC1)N1CCN(c2ccccc2)CC1 -11.2%
O=C(NCCN1CCCC(O)C1)c1cc(COc2c(F)cccc2F)on1 (stereo not given) -19.2%
CCCCn1c(N)c(N(CC(C)C)C(=O)c2cccc(S(=O)(=O)N3CC(C)OC(C)C3)c2)c(=O)[nH]c1=O (stereo not given) -1.62%
COc1ccc(NC(=O)COC(=O)C2COc3ccccc3O2)cc1 (stereo not given) -2.2%
CC1CCCC(N2CCN(C(=O)c3ccc(F)cc3)CC2)C1 (stereo not given) 12.6%
CC(Oc1ccc(F)cc1)C(=O)N1CCN(c2ncccn2)CC1 (stereo not given) 8.63%
CC(OC(=O)CCc1nc(=O)c2ccccc2n1C)C(=O)NCc1ccc2c(c1)OCO2 (stereo not given) 5.1%
Cc1cccc(N2C(=O)N3[C@H](c4ccc(F)cc4)[C@@H]4C(=O)N(C5CCCCC5)C(=O)[C@@H]4[C@]3(Cc3ccccc3)C2=O)c1 -21.6%
O=C(Nc1ccc(-c2cscn2)cc1)C1CCCN(Cc2ccc(CO)o2)C1 (stereo not given) -2.34%
O=C(O)C1CCN(c2ccc([N+](=O)[O-])cc2[N+](=O)[O-])CC1 -6.12%
CCCN(CCC)C(=O)C1c2ccccc2Oc2ccccc21 -24.1%
CCOC(=O)CSc1nnc(NC(=O)c2cccc(S(=O)(=O)N3CCCC3)c2)s1 -21.8%
CCOC(=O)C(NC(C)=O)C(=O)Nc1ccc(OC)cc1 (stereo not given) -2.17%
O=C(Nc1ccc(N2CCOCC2)c(Cl)c1)c1ccc(S(=O)(=O)N2CCOCC2)cc1 0.32%
COc1ccc(C(=O)NCc2nnc(SCCOc3ccccc3)n2C)cc1 -13%
CCc1ccc(-n2c(=S)sc3c(=O)n(-c4ccccc4OC)c(=S)[nH]c32)cc1 55.6%
O=C(Nc1ccc(N2CCN(C(=O)c3ccccc3)CC2)c(Cl)c1)c1cccnc1 17.8%
C/C(=C\c1ccco1)CN1CCC(N2CCC(C(=O)N3CCOCC3)CC2)CC1 -6.22%
O=C(NCc1ccccc1)C1CCCN(S(=O)(=O)c2cccs2)C1 (stereo not given) 3.61%
CC(Oc1cccc(Cl)c1)C(=O)Nc1ccc(S(=O)(=O)Nc2ncccn2)cc1 (stereo not given) -6.55%
Cc1ccc(NC(=O)Cn2c(C)csc2=O)cc1 3.32%
COc1ccc(Cc2n[nH]c(=S)n2NC(=O)Nc2ccc(C)cc2)cc1 15.8%
COCCOC(=O)c1sc(=S)n(CCOC)c1N 25.1%
CCOc1ccc(/C(O)=C2\C(=O)C(=O)N(c3ccc(OC)cc3)C2c2ccccc2[N+](=O)[O-])cc1 (stereo not given) -3.26%
O=C(CCN1C(=O)COc2ccccc21)NCCCN1CCN(c2ccc(F)cc2)CC1 -3.8%
Cc1cc(C)n(Cc2cnc(N3CCOCC3)s2)n1 2.1%
N/C(=N\OC(=O)CCn1cccc(C(F)(F)F)c1=O)c1ccc(OC(F)(F)F)cc1 -3.22%
CC1CCCN(S(=O)(=O)c2ccc(N(C(=O)c3cnccn3)C(C(=O)NC3CCCCC3)c3cccs3)cc2)C1 (stereo not given) 13.2%
CC1CCCN(C(=O)Cn2c(=O)oc3cc(S(=O)(=O)N4CCCCC4C)ccc32)C1 (stereo not given) -4.91%
CCOc1ccc(NS(=O)(=O)c2ccc(C(=O)NCC3CCCO3)cc2)cc1 (stereo not given) 9.67%

inhibition, active:
CCSc1nnc(NC(=O)c2ccc(C)cc2)s1 92.9%
CCN(CC)c1ccc2oc(=O)c(C)nc2c1 94.1%
Oc1c(CN2CCOCC2)ccc(CN2CCOCC2)c1O 91.2%
COC(=O)c1sc(=S)n(-c2ccccc2)c1N 65.1%
Cc1cc(Nc2ccc(Cl)cc2)nc(N2CCOCC2)n1 74.6%
OCCN1CCN(C(=S)c2ccc(-c3ccccc3)cc2)CC1 66.4%
COc1ccc(Nc2cc(Sc3ccc(OC)cc3)ncn2)cc1 77.5%
C=CC(=O)Nc1ccc(Nc2ccnc(Nc3ccc(N4CCN(C)CC4)cc3)n2)cc1 77.4%
COc1ccc(C(=O)Nc2ccccc2C(=O)N/N=C/c2ccc(O)c(OC)c2)cc1 63.8%
Clc1ccc2c(c1)C1=C(C(c3ccncc3)O2)C(c2ccc(Br)cc2)n2ncnc2N1 (stereo not given) 78.5%
CCOc1cccc(/C=N/N2C(=O)CSC2=S)c1O 60.8%
O=C(Nc1ccc(OC(F)(F)F)cc1)c1ccc2c(c1)no[n+]2[O-] 69.8%
CC1=C/C(=N\OS(=O)(=O)c2ccccc2)C=CC1=O 116%
COc1ccc(CCn2c(NN=C3CCCC3)nc3c2c(=O)[nH]c(=O)n3C)cc1 77.3%
CCOC(=O)C1=C(c2ccc(OC)cc2)C(=O)c2ccccc2C1=O 101%
O=C1C(Cl)=C(Oc2ccccc2)C(=O)c2ccccc21 128%
